Test [1] addresses Hepatocyte nuclear factor 4-alpha (Homo sapiens) (UniProt P41235). Nature of the test: ATG_HNF4a_TRANS: Attagene TRANS-FACTORIAL HepG2 Assay for human Hepatocyte Nuclear Factor 4 alpha (HNF4a) (AID 2282982; active = hit-call score of the fitted dose curve at least 0.9, where 1 is the maximum). The note with it: HepG2 HNF4a transactivation reporter, mRNA readout. In outline:
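Using HepG2 liver cells transfected with GAL4-UAS reporter units, chemical-induced mRNA increases were assessed after 24 hours. Fluorescent RT-PCR fragments were separated by capillary electrophoresis and compared with DMSO negative controls.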

Test [2] in a line: ATG_M_06_TRANS: Attagene TRANS-FACTORIAL HepG2 Assay for M06 Transcription Factor (Internal Marker) (AID 2282983; active = hit-call score of the fitted dose curve at least 0.9, where 1 is the maximum). As to conditions: HepG2 Attagene TRANS M06 internal marker reporter. In outline:
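Background control endpoint: reporter mRNA from transiently transfected HepG2 after 24 h dosing, detected by RT-PCR with capillary electrophoresis fluorescence. Analysed for gain versus DMSO.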

Test [3] addresses Nuclear receptor subfamily 4 group A member 2 (Homo sapiens) (UniProt P43354). Nature of the test: ATG_NURR1_TRANS: Attagene TRANS-FACTORIAL HepG2 Assay for human Nuclear Receptor Related Protein 1 (NURR1) (AID 2282985; active = hit-call score of the fitted dose curve at least 0.9, where 1 is the maximum). As to conditions: HepG2 Attagene TRANS reporter, mRNA readout. In outline:
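Chimeric NR-Gal4 proteins were expressed in human HepG2 cells bearing GAL4-UAS reporter units, and induced reporter mRNA was quantified 24 h post-dosing by RT-PCR and capillary electrophoresis.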

Test [4] deals with Transcriptional activator Myb (Homo sapiens) (UniProt P10242). Put plainly: ATG_Myb_CIS: Attagene CIS-FACTORIAL HepG2 Assay for human Myeloblastosis (Myb) Proto-Oncogene Transcription Factor (AID 2282986). The note with it: HepG2 Attagene CIS-FACTORIAL Myb reporter transcription; actives raise or lower the signal. In outline:
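Reporter mRNA is quantified by RT-PCR and capillary electrophoresis 24 h after dosing HepG2 cells transfected with cis-regulated reporter units, which track endogenous transcription factor activity. Gain and loss of signal are fitted versus DMSO baseline.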

Test [5] deals with Nuclear respiratory factor 1 (Homo sapiens) (UniProt Q16656). Put plainly: ATG_NRF1_CIS: Attagene CIS-FACTORIAL HepG2 Assay for human Nuclear Respiratory Factor 1 (NRF1) Orphan Gene (AID 2282987). The note with it: HepG2 NRF1 cis-element reporter, Attagene multiplex; actives raise or lower the signal. In outline:
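Endogenous NRF1-driven reporter transcription in transfected HepG2 cells after 24 h treatment. Readout: RT-PCR products, 6-FAM labelled and resolved by capillary electrophoresis; changes fitted both directions relative to DMSO.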

Test [6] in a line: ATG_NFI_CIS: Attagene CIS-FACTORIAL HepG2 Assay for human Nuclear Factor I (NFI) (AID 2282989). The note with it: HepG2 cis-regulatory reporter, NFI response element transcription; actives raise or lower the signal. In outline: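 HepG2, transient MRTU, 24 h exposure; RNA→cDNA→PCR→FAM label→HpaI→CE fluorescence. Bidirectional fit, DMSO = baseline.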
Test [7] addresses Myc proto-oncogene protein (Homo sapiens) (UniProt P01106). Put plainly: ATG_Myc_CIS: Attagene CIS-FACTORIAL HepG2 Assay for human Myelocytomatosis (Myc) Proto-Oncogene Transcription Factor (AID 2282990). As to conditions: HepG2, Attagene cis-reporter transcription factor activity; actives raise or lower the signal. In outline:
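DMSO-normalised, bidirectionally fitted reporter mRNA signal. HepG2 cells transfected with cis reporter constructs, treated 24 h; transcripts detected by RT-PCR, 6-FAM primer extension and CE.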

Test [8] is described as follows: ATG_NF_kB_CIS: Attagene CIS-FACTORIAL HepG2 Assay for human Nuclear Factor Kappa B (NF-kB) (AID 2282991). The note with it: HepG2 Attagene cis-factorial NF-kB reporter mRNA; actives raise or lower the signal. In outline: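 Readout is reporter transcript level, gain or loss versus DMSO, measured 24 h post-dose via RT-PCR, fluorescent labelling and capillary electrophoresis. Human HepG2 liver cells carried transiently transfected CIS reporter constructs reflecting endogenous factors.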

A short description of test [9]: ATG_NRF2_ARE_CIS: Attagene CIS-FACTORIAL HepG2 Assay for human Nuclear Factor Erythroid 2 Related Factor 2 (NFR2) response to Antioxidant Response Elements (ARE) (AID 2282992). As to conditions: HepG2 Attagene ARE/NRF2 reporter, transcription factor activity; actives raise or lower the signal. In outline:
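Readout: reporter mRNA quantified by RT-PCR plus FAM-labelled primer extension, HpaI digestion and capillary electrophoresis, 24 h after dosing transfected HepG2 cells. Gain or loss of signal is fitted bidirectionally against DMSO baseline.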

Test [10] can be described thus: ATG_Oct_MLP_CIS: Attagene CIS-FACTORIAL HepG2 Assay for human Octamer-Binding Transcription Factor (Oct) (AID 2282993). The note with it: HepG2 Attagene cis-factorial Oct reporter, mRNA; actives raise or lower the signal. In outline:
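Multiplexed cis-reporter assay in human liver HepG2 cells, 24 h incubation. Reporter RNA amplified and labelled, then resolved by capillary electrophoresis; DMSO serves as negative control and baseline.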

Test [11] addresses Cellular tumor antigen p53 (Homo sapiens) (UniProt P04637). Put plainly: ATG_p53_CIS: Attagene CIS-FACTORIAL HepG2 Assay for human p53 Transcription Factor (AID 2282994). The note with it: HepG2 p53 cis-element reporter, Attagene mRNA; actives raise or lower the signal. In outline:
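Read-out: reporter mRNA by RT-PCR plus capillary electrophoresis with fluorescence detection. Human HepG2 liver cells carried transfected multi-reporter cis-element constructs, dosed 24 h. Gain or loss of signal fitted bidirectionally against DMSO control.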

Test [12] can be described thus: ATG_M_32_TRANS: Attagene TRANS-FACTORIAL HepG2 Assay for M32 Transcription Factor (Internal Marker) (AID 2282984; active = hit-call score of the fitted dose curve at least 0.9, where 1 is the maximum;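 note: transcript level of a background control reporter unit measured by RT-PCR and capillary electrophoresis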). As to conditions: HepG2 Attagene TRANS M32 internal marker reporter. In outline:
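Fluorescence-detected mRNA induction, HepG2 liver cells, 24 h after dosing. Multiple GAL4-UAS reporter units introduced by transient transfection; background-control endpoint analysed for gain of signal against DMSO.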

Test [13] has as its target human Peroxisome Proliferator-activated Receptor alpha (PPARa), PPARA (gene 5465) (UniProt Q07869). Nature of the test: ATG_PPARa_TRANS: Attagene TRANS-FACTORIAL HepG2 Assay for human Peroxisome Proliferator-activated Receptor alpha (PPARa) (AID 2283001; active = hit-call score of the fitted dose curve at least 0.9, where 1 is the maximum;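 for AC50: potency for gain of reporter signal over DMSO so agonist or activator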). In outline:
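Exposure: 24 h, transiently transfected HepG2 cells. Endpoint: GAL4-UAS reporter mRNA, RT-PCR with capillary electrophoresis fluorescence. Baseline: DMSO; increases fitted.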

Test [14] has as its target human Peroxisome Proliferator-activated Receptor delta (PPARd), PPARD (gene 5467) (UniProt Q03181). Put plainly: ATG_PPARd_TRANS: Attagene TRANS-FACTORIAL HepG2 Assay for human Peroxisome Proliferator-activated Receptor delta (PPARd) (AID 2283002; active = hit-call score of the fitted dose curve at least 0.9, where 1 is the maximum). In outline:
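Measured quantity: GAL4-UAS reporter transcript induction in HepG2 after 24 h chemical dosing, with NR-Gal4 chimeras supplied by transient transfection. Detection by RT-PCR and capillary electrophoresis; upward fit against DMSO.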

Test [15] can be described thus: BSK_3C_TissueFactor: BioMAP Diversity Plus: 3C Assay for Tissue Factor Biomarker Activity (AID 2282997). The note with it: BioMAP 3C HUVEC, tissue factor biomarker readout; actives raise or lower the signal. In outline: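 After a 24 h chemical exposure of primary human umbilical vein endothelial cells, Tissue Factor levels were quantified by ELISA.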
Test [16] is described as follows: BSK_3C_uPAR: BioMAP Diversity Plus: 3C Assay for Urokinase-type plasminogen activator receptor (uPAR) Biomarker Activity (AID 2282998). As to conditions: BioMAP 3C HUVEC, uPAR biomarker ELISA; actives raise or lower the signal. In outline: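 Dose primary human umbilical vein endothelial cells, incubate 24 h, measure cell-surface uPAR by ELISA, then fit the signal in both directions against the DMSO negative control.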

A short description of test [17]: BSK_4H_Eotaxin3: BioMAP Diversity Plus: 4H Assay for Eotaxin 3 Biomarker Activity (AID 2283000).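 For outcome: CCL26 protein level quantified by ELISA in parallel with SRB cytotoxicity check.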 The note with it: primary human endothelial cells (HUVEC); actives raise or lower the signal. In outline: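 Chemicals were added to human umbilical vein endothelium cultures, and Eotaxin-3 was quantified by ELISA at 24 h. Values were derived by bidirectional fitting with DMSO serving as negative control and activity baseline.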

Read-out in test [18]: Intercellular Adhesion Molecule 1 (ICAM1), ICAM1 (gene 3383)
Put plainly: BSK_3C_ICAM1: BioMAP Diversity Plus: 3C Assay for Intercellular Adhesion Molecule 1 (ICAM1) Biomarker Activity (AID 2283003). The note with it: primary human endothelial cells (HUVEC); actives raise or lower the signal. In outline:
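Using DMSO as baseline, bidirectional curve fitting was applied to ICAM-1 ELISA signals from HUVEC in the 3C system, measured 24 h after compound addition.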

Experimental findings from PubChem BioAssay (EPA / NIEHS) are described below.

Each structure is given as a SMILES string. Results filed as inconclusive are left out. Activity calls are given as the source filed them. Rule for the calls, unless noted: active = hit-call score of the fitted dose curve at least 0.9, where 1 is the maximum; inactive = score below 0.9.

human Peroxisome Proliferator-activated Receptor alpha (PPARa), PPARA (gene 5465), sequence (Q07869 whole entry, looked up, the tested form may be a part): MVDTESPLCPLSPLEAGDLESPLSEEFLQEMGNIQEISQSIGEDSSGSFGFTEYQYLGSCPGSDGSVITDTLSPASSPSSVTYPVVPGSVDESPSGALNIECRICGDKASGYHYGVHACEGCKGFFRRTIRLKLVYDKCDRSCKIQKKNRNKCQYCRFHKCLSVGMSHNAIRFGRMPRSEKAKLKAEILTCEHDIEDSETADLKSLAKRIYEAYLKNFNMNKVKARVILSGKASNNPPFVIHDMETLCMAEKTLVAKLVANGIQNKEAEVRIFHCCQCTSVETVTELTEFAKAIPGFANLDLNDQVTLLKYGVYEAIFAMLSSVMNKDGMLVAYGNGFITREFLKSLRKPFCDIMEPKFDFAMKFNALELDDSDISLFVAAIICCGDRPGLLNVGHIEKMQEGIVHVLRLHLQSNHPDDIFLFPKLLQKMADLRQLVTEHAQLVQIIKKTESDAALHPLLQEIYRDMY
Transcriptional activator Myb (Homo sapiens), sequence (P10242 whole entry, looked up): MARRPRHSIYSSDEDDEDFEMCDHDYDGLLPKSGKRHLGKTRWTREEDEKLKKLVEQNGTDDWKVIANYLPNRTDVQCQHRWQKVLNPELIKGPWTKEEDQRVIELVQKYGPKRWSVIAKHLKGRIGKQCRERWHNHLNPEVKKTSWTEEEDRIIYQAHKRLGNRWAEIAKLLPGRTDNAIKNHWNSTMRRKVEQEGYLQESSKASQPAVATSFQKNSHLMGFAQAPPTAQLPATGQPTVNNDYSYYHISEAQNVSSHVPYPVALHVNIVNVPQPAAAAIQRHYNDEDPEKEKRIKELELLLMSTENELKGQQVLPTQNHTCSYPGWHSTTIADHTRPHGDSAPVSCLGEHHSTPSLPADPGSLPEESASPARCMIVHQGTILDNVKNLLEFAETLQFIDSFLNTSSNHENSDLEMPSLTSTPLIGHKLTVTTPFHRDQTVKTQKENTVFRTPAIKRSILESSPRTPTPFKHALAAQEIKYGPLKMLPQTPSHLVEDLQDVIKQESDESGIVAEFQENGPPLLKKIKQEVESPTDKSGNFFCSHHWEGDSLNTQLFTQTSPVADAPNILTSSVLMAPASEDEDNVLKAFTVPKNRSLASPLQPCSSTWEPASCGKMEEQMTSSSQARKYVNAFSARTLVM
Hepatocyte nuclear factor 4-alpha (Homo sapiens), sequence (P41235 whole entry, looked up, the tested form may be a part): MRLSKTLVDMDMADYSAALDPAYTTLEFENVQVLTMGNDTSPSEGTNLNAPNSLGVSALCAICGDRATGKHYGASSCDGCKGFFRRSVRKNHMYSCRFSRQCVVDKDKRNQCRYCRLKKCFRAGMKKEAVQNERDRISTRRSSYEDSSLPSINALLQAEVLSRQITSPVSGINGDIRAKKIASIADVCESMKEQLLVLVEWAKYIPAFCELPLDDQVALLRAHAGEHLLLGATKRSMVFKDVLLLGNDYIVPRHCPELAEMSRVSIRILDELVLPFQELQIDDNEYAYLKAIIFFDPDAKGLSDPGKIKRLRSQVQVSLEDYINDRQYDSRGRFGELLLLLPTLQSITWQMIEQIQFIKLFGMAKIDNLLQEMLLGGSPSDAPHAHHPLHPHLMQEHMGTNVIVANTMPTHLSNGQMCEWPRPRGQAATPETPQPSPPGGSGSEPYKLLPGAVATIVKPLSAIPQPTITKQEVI
Nuclear respiratory factor 1 (Homo sapiens), sequence (Q16656 whole entry, looked up): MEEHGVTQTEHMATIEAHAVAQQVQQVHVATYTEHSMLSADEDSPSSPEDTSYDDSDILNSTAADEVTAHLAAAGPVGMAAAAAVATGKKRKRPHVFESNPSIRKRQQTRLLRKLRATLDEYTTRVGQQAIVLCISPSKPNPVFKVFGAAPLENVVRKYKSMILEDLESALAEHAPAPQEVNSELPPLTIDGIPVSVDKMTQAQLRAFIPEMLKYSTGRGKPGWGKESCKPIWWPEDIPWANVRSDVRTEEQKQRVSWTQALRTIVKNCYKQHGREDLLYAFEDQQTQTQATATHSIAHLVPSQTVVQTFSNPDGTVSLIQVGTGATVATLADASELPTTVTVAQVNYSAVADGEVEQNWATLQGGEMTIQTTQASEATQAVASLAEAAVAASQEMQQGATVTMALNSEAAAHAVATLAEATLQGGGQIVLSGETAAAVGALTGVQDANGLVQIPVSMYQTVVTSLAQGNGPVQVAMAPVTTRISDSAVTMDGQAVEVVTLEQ
Myc proto-oncogene protein (Homo sapiens), sequence (P01106 whole entry, looked up): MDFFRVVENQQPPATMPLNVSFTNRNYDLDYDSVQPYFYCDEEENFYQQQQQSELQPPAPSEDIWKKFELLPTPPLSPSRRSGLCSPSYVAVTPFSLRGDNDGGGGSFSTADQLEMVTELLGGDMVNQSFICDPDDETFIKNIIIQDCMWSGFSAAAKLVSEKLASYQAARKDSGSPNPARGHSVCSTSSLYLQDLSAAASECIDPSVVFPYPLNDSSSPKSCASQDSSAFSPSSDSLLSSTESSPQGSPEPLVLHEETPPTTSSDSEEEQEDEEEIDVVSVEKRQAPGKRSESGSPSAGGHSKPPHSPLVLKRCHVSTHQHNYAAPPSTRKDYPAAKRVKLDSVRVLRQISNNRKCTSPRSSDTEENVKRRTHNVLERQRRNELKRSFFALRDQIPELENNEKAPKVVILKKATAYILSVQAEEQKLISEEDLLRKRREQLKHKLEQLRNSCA
Nuclear receptor subfamily 4 group A member 2 (Homo sapiens), sequence (P43354 whole entry, looked up, the tested form may be a part): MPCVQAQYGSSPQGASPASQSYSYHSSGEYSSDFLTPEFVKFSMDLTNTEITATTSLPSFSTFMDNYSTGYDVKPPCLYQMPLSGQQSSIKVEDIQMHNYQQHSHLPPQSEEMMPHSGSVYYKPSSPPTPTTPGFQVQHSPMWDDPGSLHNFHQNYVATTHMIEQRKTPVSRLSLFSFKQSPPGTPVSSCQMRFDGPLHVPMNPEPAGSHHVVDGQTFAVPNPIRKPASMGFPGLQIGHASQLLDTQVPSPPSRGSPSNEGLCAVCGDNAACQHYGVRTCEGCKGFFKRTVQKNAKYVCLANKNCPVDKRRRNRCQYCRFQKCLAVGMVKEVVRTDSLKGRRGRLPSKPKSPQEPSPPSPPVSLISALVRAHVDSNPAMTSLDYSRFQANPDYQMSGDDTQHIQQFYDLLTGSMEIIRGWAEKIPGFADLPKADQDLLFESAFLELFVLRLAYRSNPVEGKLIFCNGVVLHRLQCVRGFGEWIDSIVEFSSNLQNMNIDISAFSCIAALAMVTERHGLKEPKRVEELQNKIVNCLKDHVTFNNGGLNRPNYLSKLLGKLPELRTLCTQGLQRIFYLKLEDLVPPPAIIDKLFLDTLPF
Cellular tumor antigen p53 (Homo sapiens), sequence (P04637 whole entry, looked up): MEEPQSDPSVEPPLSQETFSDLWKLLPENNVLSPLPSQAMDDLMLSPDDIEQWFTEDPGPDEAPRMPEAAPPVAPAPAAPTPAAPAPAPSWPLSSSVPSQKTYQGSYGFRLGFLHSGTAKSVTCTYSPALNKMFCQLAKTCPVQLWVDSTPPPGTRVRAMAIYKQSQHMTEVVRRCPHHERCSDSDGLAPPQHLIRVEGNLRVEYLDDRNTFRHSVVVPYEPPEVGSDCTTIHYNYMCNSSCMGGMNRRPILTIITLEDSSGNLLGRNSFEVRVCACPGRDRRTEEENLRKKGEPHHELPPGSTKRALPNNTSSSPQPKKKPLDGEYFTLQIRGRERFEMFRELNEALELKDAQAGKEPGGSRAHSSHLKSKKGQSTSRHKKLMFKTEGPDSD
human Peroxisome Proliferator-activated Receptor delta (PPARd), PPARD (gene 5467), sequence (Q03181 whole entry, looked up, the tested form may be a part): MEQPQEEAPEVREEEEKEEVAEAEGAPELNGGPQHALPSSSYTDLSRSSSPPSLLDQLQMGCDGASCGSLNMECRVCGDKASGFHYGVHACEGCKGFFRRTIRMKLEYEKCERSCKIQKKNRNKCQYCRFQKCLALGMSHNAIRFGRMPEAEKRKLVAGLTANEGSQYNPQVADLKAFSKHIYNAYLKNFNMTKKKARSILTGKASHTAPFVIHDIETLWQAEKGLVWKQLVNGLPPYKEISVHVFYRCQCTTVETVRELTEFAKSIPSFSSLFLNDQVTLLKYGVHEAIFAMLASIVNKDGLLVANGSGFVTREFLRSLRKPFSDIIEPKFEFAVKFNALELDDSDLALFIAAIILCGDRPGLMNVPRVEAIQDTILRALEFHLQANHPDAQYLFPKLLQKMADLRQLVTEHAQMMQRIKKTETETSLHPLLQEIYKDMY

On to `CCOP(OCC)OCC`, for which the outcome in [1], in test [2], in test [3], in test [4], in test [5] and in [6] was inactive. Further, the outcome in [7], in [8], in [9], in [10] and in [11] was inactive.
As for `Cl/C=C\C[N+]12CN3CN(CN(C3)C1)C2`, the outcome in test [1], in test [12], in [3], in test [4], in test [5] and in test [6] was inactive. Also, the result in test [7] and in test [10] was inactive. Also, the results for the AC50 in test [8], in test [9] and in test [11] were 53.6 µM (active), 160 µM (active) and 173 µM (active), respectively.
With `COS(=O)(=O)c1ccc(C)cc1`, the call in test [1], in [12], in test [3], in [4], in test [5] and in [6] was inactive. The compound was classed as inactive in test [7], in test [8], in test [9], in test [10], in [11] and in [13]. In test [14], the compound was called inactive.
For `O=P(O)(O)CN(CP(=O)(O)O)CP(=O)(O)O`, the outcome in test [1], in [12], in test [3], in test [4], in [5] and in [6] was inactive. For the same compound, the compound was called inactive in test [7], in test [8], in test [9], in test [10], in [11] and in [14].
For `O=C(c1ccccc1)C(Cl)Cl`, the compound was classed as inactive in test [1], in [12], in test [3], in test [4], in [7] and in test [9]. The result in [11] and in test [13] was inactive. Further, the AC50 in test [5] is 24.8 µM (active); in test [6], 25.1 µM (active); in [8], 25.9 µM (active).
As to `Cl/C=C/Cl`, the result in test [1], in test [2], in test [4], in test [5], in test [6] and in test [7] was inactive. For the same compound, the outcome in [8], in test [10] and in [11] was inactive.
As to `C[C@H]1CCCC(=O)CCC/C=C/c2cc(O)cc(O)c2C(=O)O1`, the compound was called inactive in test [1], in test [2], in [3], in test [4], in test [6] and in test [7]. The call in [8], in [11], in [13] and in test [14] was inactive. Further, the AC50 in test [5] was 39.4 µM (active); in test [10], 10.7 µM (active).
For the compound `NC(=O)O`, the call in test [1], in test [12], in test [3], in test [4], in test [5] and in test [6] was inactive. In addition, the outcome in test [7], in test [8], in [9], in test [10], in [11] and in test [15] was inactive. Besides, the result in [16], in test [17], in test [13] and in test [18] was inactive.
As to `CCC(C)(C)c1ccc(O)c(C(C)(C)CC)c1`, the compound was called inactive in test [1], in [12], in test [4], in test [5], in [6] and in test [7]. In addition, the result in test [8], in test [10] and in test [11] was inactive. The AC50 in [3] was 33.4 µM (active); in test [9], 11.1 µM (active); in test [15], 12 µM (active); in [16] it was 8.8 µM (active); in test [17] it was 11.1 µM (active); in test [13], 55.2 µM (active). Besides, the AC50 in test [14] is 52 µM (active); in test [18], 12.4 µM (active).
